# Data from PubChem BioAssay AID2284365 (EPA ToxCast).
# Activity calls are given as the source filed them. The calls were made as follows: active = hit-call score of the fitted dose curve at least 0.9, where 1 is the maximum; inactive = score below 0.9.
# Assay: CCTE_Mundy_HCI_iCellGABA_NOG_NeuronCount: CCTE's Neurite Outgrowth Assay in iCellGABA cells for Neuron Count, Mundy Lab
# Method: CCTE_Mundy_HCI_iCellGABA_NOG is a multiplexed, cell-based-readout assay that uses iCell GABANeurons from FUJIFILM Cellular Dynamics, Inc. (FCDI), human GABAergic enriched neurons derived from induced pluripotent stem (iPS) cells, with measurements taken at 50.33 hours after chemical dosing in a microplate: 96-well plate.CCTE_Mundy_HCI_iCellGABA_NOG_NeuronCount is one of four components of the CCTE_Mundy_HCI_iCellGABA_NOG assay. It measures cell viability related to number of neurons using High Content Imaging of fluorescently labelled markers.Data from the assay component CCTE_Mundy_HCI_iCellGABA_NOG_NeuronCount was analyzed at the endpoint CCTE_Mundy_HCI_iCellGABA_NOG_NeuronCount in the positive analysis fitting direction relative to DMSO as the negative control and baseline of activity. Using a type of viability reporter, loss-of-signal activity can be used to understand developmental effects.
# Exposure starts 2 hours post-plating by adding 10 ul of the working solution to 90 ul of media in the wells for a 1/10 dilution. Forty-eight hours after chemical treatment cells are fixed by direct addition of 100 ul of warm (37C) Dulbecco's phosphate buffered saline (DPBS) fixative solution containing 8% paraformaldehyde, 8% sucrose, and 0.1% of 3 mg/ml Hoechst 33342 into each well. Primary antibodies are prepared by dilution in Immunocytochemical Staining Buffer (ISB), 10X Dulbecco's PBS, 0.1% Saponin, 5% Bovine Serum Albumin, 0.5% NaN3 (Sodium Azide) and betaIII-tubulin (rabbit anti-betaIII-tubulin, 1:800) followed by Alexa Fluor-488 secondary (1:500) to label neuronal cell bodies and neurites. A Cellomics ArrayScan VTi HCS Reader is used for automated image acquisition and analysis of neurite outgrowth.
SMILES,outcome,AC50
COP(N)(=O)SC (stereo unspecified),inactive,
CCOP(=S)(OCC)SCSCC,,0.316 µM (active)
CNC(=O)CSP(=O)(OC)OC,,18.9 µM (active)
COP(=O)(OC)O/C(C)=C/C(=O)N(C)C,inactive,
CCCSP(=O)(OCC)Oc1ccc(Br)cc1Cl (stereo unspecified),inactive,
CCCCSP(=O)(SCCCC)SCCCC,,9.92 µM (active)
COP(=O)(NC(C)=O)SC (stereo unspecified),inactive,
CCN(CC)c1nc(C)cc(OP(=S)(OC)OC)n1,,19.1 µM (active)
CCOP(=O)(OCC)Oc1nc(Cl)c(Cl)cc1Cl,inactive,
COP(=O)(OC)C(O)C(Cl)(Cl)Cl (stereo unspecified),,0.205 µM (active)
CCOP(=S)(OCC)SCSC(C)(C)C,,9.92 µM (active)
CNC(=O)CSP(=S)(OC)OC,inactive,
CCOP(=S)(OCC)OC(Cl)C(Cl)(Cl)Cl (stereo unspecified),,9.92 µM (active)
CCOP(=S)(OCC)Oc1nc(Cl)c(Cl)cc1Cl,,9.92 µM (active)
COP(=O)(OC)OC(Br)C(Cl)(Cl)Br (stereo unspecified),,9.92 µM (active)
COP(=O)(OC)OC=C(Cl)Cl,inactive,
CCCSP(=O)(OCC)SCCC,inactive,
CCOP(=S)(OCC)Oc1ccc2c(C)c(Cl)c(=O)oc2c1,,23.4 µM (active)
CCOP(=S)(Oc1cnc(C(C)(C)C)nc1)OC(C)C (stereo unspecified),inactive,
CCOP(=O)(OCC)Oc1cc(C)nc(C(C)C)n1,inactive,
CCOC(=O)CC(SP(=O)(OC)OC)C(=O)OCC (stereo unspecified),inactive,
COP(=S)(OC)SCN1C(=O)c2ccccc2C1=O,,9.92 µM (active)
COP(=O)(OC)O/C(=C\Cl)c1cc(Cl)c(Cl)cc1Cl,inactive,
CCOC(=O)CC(SP(=S)(OC)OC)C(=O)OCC (stereo unspecified),,50 µM (active)
CCOP(=S)(OCC)Oc1cc(C)nc(C(C)C)n1,inactive,
CCOP(=O)(SC(C)CC)N1CCSC1=O (stereo unspecified),inactive,
